For some assays here: Entries with a potency or affinity are not part of this list.
Legend:
Parameters in all cases: scale not given: direction of the effect not stated beside the values
[1] = target: Protein translocase subunit SecA (Escherichia coli (strain K12)) (UniProt P10408); assay: Assay to Identify E. coli SecA ATPase Inhibitors; format: functional; conditions: 30 µM
[2] = target: T1, Ubiquitin-activating enzyme e1, putative (Leishmania donovani (strain BPK282A1)) (UniProt E9BSI1); assay: Leishmania donovani Ubiquitin Activating Enzyme (LdE1); format: functional; conditions: 30 µM
T1 sequence (whole entry): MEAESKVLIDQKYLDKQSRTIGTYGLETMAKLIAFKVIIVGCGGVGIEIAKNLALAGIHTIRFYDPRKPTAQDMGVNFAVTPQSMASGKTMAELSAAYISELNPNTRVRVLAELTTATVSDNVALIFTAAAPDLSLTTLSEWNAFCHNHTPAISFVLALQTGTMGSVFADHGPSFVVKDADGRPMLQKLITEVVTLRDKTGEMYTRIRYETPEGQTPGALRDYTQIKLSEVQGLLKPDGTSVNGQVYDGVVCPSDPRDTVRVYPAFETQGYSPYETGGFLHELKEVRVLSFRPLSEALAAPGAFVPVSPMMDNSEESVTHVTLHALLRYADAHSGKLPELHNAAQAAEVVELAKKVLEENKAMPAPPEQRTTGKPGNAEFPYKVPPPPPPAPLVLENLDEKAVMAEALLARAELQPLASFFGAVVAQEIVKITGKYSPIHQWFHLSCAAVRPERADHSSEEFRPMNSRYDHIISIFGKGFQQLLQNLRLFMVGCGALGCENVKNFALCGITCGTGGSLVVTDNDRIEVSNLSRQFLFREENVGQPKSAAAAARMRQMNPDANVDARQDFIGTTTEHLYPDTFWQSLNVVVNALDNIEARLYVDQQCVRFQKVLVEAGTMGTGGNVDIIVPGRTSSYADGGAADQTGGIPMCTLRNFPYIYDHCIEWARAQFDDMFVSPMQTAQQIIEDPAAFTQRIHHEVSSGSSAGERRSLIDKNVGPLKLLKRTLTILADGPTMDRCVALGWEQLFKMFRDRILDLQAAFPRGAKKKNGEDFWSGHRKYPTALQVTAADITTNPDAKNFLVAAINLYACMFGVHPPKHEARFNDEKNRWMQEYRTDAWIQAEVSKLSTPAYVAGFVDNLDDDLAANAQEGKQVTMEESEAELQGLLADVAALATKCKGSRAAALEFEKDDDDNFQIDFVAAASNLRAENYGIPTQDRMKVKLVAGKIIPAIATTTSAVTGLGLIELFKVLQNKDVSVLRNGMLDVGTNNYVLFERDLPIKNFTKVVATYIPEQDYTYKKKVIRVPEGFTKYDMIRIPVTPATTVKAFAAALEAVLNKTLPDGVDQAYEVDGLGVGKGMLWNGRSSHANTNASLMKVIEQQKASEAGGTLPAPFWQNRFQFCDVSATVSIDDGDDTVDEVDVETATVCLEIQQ

[3] = target: AMP-activated protein kinase, AMPK (Homo sapiens) (UniProt P54646+O43741+P54619+Q9UGJ0+Q9Y478+Q13131+Q9UGI9); assay: AMP-dependent Kinase enzyme assay. An in vitro enzyme assay that detects ADP turnover that is directly proportional to AMPK activity. This uses naive AMPK that is activated during the assay with MK-8722; format: functional; conditions: 30 µM
[4] = target: Sialic acid-binding Ig-like lectin 9 (Homo sapiens) (UniProt Q9Y336); assay: Hs-Siglec9 ALPHAscreen SOP 20170721; conditions: 10 µM
Trypanosoma cruzi = assay: Trypanosoma cruzi phosphomannomutase and mannose-1-phosphate guanylyltransferase assay; format: functional; conditions: 10 µM
[5] = target: T2, Arginase-2, mitochondrial (Homo sapiens) (UniProt P78540); assay: in vitro enzyme assay to detect the production of urea directly proportional to the activity of Arginase II; format: functional; conditions: 33.3 µM; also: in the data most compounds retested in dose-response had high values
T2 sequence (whole entry): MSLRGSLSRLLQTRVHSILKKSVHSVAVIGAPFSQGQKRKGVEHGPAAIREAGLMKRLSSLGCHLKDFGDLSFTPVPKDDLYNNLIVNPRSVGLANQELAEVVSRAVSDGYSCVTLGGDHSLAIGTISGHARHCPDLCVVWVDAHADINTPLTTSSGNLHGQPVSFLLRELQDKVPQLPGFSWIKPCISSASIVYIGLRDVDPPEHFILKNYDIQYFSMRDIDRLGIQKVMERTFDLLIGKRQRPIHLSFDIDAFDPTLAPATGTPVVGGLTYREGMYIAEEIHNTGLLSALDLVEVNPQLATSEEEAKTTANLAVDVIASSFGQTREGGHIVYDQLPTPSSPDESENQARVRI

[6] = target: T3, Proteasome subunit beta (Trypanosoma cruzi) (UniProt O96673); assay: Trypanosoma cruzi proteasome chymotrypsin-like activity (TcProtChymo) assay.; also: in the data most compounds retested in dose-response had high values; format: functional; conditions: 9.37 µM
T3 sequence (whole entry): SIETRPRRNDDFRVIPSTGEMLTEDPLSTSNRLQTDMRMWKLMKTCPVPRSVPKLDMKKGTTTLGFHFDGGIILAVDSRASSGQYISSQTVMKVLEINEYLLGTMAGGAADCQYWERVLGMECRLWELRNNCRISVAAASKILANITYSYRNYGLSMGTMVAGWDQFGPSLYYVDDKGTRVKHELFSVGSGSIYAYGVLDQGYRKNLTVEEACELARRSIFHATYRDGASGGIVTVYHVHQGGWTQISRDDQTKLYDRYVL

Homo sapiens = organism: Homo sapiens; assay: To identify inhibition of the IFN signalling (Jak-Stat) pathway via expression of an eGFP reporter gene under the control of an IFN-stimulated response element (ISRE) containing MxA promoter.; format: functional; conditions: 30 µM
[7] = target: T4, Tyrosyl-tRNA synthetase, putative (Trypanosoma cruzi (strain CL Brener)) (UniProt Q4DSP6); assay: Trypanosoma cruzi tyrosyl tRNA synthetase (TcYRS) _High Tyrosine SOP; format: functional; conditions: 30 µM; also: in the data most compounds retested in dose-response had high values
T4 sequence (whole entry): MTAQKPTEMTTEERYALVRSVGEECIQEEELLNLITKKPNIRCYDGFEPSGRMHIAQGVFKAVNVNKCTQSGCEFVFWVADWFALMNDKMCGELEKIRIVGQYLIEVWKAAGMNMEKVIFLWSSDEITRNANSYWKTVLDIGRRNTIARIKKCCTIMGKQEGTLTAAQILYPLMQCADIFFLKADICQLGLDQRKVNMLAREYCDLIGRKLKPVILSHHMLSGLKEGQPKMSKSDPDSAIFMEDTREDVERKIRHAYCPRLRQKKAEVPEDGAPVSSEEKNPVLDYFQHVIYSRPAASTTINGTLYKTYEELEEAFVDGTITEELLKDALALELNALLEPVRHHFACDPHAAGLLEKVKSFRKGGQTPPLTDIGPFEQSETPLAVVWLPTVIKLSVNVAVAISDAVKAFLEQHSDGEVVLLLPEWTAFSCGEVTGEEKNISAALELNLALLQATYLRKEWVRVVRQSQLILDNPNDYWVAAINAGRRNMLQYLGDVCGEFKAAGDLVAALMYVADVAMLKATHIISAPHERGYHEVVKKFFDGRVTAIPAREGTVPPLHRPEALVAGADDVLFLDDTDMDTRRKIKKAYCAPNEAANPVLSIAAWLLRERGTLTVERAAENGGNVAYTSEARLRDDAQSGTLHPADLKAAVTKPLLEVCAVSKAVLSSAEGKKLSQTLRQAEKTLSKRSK

[8] = target: T4, Tyrosyl-tRNA synthetase, putative (Trypanosoma cruzi (strain CL Brener)); assay: Trypanosoma cruzi tyrosyl tRNA synthetase (TcYRS) SOP; format: functional; conditions: 30 µM
[9] = target: Chromo domain-containing protein 1 (Saccharomyces cerevisiae (strain ATCC 204508 / S288c) (Baker's yeast)) (UniProt P32657); assay: ScCHD-1 Enzyme Inhibition Assay; format: functional; conditions: 30 µM; also: in the data most compounds retested in dose-response had high values
Chromo domain-containing protein 1 (Saccharomyces cerevisiae (strain ATCC 204508 / S288c) (Baker's yeast)), sequence (P32657 whole entry, the tested form may be a part): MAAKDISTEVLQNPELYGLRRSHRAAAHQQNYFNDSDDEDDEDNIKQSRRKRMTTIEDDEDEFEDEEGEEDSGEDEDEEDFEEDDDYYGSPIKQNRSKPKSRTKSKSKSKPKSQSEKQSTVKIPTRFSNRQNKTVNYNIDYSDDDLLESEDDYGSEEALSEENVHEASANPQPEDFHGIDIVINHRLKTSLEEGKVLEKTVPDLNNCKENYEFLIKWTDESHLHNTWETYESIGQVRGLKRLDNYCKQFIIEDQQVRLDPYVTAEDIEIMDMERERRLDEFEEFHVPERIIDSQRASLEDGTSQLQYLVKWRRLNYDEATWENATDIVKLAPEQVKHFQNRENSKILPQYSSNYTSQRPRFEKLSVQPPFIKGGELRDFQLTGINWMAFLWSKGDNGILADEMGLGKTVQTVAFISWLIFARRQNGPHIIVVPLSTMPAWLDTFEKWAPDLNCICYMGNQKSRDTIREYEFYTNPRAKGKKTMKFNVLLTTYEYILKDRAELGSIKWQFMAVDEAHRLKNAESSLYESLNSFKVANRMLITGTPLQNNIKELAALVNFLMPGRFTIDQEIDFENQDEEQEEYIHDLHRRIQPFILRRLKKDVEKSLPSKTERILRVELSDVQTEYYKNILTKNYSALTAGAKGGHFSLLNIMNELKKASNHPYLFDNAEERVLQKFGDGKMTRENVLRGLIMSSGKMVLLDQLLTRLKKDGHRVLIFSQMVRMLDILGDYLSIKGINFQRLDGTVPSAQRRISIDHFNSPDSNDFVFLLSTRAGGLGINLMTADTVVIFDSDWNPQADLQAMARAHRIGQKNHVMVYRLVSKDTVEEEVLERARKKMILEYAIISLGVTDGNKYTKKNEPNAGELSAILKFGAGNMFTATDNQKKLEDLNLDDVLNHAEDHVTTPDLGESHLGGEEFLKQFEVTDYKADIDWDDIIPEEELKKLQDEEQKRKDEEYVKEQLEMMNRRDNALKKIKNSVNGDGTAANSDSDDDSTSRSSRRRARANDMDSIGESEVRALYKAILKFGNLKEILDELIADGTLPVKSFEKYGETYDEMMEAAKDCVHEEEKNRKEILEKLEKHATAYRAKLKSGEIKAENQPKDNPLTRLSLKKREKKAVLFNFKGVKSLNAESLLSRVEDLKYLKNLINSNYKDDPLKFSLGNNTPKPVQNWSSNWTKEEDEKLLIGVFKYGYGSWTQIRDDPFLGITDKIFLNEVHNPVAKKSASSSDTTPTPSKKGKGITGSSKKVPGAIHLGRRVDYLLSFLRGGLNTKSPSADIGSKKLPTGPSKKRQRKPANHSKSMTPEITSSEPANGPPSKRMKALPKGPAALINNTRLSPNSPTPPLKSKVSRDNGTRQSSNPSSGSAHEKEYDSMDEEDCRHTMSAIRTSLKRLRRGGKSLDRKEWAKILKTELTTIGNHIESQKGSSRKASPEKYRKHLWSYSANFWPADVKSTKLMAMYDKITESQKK

Sialic acid-binding Ig-like lectin 9 (Homo sapiens), sequence (Q9Y336 whole entry): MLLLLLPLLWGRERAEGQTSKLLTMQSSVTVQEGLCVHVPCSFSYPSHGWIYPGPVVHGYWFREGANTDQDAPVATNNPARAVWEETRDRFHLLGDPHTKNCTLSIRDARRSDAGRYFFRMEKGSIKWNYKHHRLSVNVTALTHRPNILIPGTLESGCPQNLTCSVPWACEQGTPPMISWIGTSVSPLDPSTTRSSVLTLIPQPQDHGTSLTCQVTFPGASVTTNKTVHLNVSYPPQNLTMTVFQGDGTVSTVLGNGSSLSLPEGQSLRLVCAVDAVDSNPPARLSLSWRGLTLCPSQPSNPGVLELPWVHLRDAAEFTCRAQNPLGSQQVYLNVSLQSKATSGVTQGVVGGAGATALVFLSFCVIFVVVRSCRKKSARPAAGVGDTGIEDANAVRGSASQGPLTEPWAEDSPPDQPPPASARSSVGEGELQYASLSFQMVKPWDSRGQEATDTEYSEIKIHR
Protein translocase subunit SecA (Escherichia coli (strain K12)), sequence (P10408 whole entry): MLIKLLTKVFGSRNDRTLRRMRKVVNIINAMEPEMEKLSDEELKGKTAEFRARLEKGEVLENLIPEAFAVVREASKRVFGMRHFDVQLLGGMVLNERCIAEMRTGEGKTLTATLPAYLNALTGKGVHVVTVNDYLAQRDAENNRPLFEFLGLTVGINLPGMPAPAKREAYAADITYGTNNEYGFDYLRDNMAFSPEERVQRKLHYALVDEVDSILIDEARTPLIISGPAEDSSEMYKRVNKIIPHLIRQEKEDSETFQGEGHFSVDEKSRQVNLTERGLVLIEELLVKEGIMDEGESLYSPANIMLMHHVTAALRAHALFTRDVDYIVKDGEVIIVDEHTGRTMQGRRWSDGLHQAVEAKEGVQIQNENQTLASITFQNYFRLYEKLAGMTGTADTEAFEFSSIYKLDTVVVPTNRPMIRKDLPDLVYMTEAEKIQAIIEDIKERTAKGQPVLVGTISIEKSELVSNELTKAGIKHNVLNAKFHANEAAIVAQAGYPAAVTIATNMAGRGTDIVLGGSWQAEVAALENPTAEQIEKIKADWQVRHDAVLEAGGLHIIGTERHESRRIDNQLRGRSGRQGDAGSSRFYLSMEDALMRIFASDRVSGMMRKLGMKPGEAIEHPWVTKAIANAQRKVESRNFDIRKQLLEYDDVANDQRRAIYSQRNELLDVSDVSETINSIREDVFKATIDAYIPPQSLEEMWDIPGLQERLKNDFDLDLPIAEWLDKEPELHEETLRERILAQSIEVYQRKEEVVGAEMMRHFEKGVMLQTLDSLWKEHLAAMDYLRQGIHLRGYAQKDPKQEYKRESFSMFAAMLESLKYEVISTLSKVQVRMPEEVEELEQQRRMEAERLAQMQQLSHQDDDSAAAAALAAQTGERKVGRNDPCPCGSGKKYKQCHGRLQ

| Structure (SMILES) | Percent Effect [1] | Percent Effect [2] | Percent Effect [3] | Percent Effect [4] | Percent Effect (Trypanosoma cruzi) | Percent Effect [5] | Percent Effect [6] | Percent Effect (Homo sapiens) | Percent Effect [7] | Percent Effect [8] | Percent Effect [9] |
| --- | --- | --- | --- | --- | --- | --- | --- | --- | --- | --- | --- |
| CCn1ncc2c1C(COCC1CC1)CN(S(=O)(=O)N(C)C)C2 (stereo unspecified) | 0.0926% | 19.2% | -8.78% | 10.2% | 2.78% | -0.798% | 10.4% | 9.33% | 9.38% | 18.5% | -8.61% |
| CN(C)CC1CN(Cc2cccc(C(=O)N(C)C)c2)CCO1 (stereo unspecified) | -4.12% | 20.8% | -4.76% | -4.42% | -0.562% | 3.56% | 14.7% | 20.8% | 10.7% | 14.6% | -5.94% |
| O=C(c1ccc(Cl)c(Cl)c1)N1CCCC(n2cncn2)C1 (stereo unspecified) | -0.919% | 2.7% | -3.55% | 0.213% | -2.14% | 6.47% | -7% | 6.82% | 3.96% | 3.66% | 7.67% |
| O=C(Nc1ccc(F)cc1F)Nc1c[nH]c(=O)[nH]c1=O | 0.161% | 10.4% | 5.76% | -2.96% | -5.03% | 0.645% | 6.09% | 8.21% | -1.06% | 3.85% | -9.44% |
| COc1cccc2cc(CNCc3ccnc(N4CCOCC4)c3)oc12 | -5.63% | 0% | -16.9% | 3.48% | -6.7% | -6.41% | 10.6% | 26.6% | 1.48% | -11.1% | 3.15% |
| COc1cc(C(=O)N(Cc2ccc(F)cc2)C2CC2)cc2c1OCCO2 | 0.816% | 7.89% | 1.68% | -4.56% | 2.43% | 3.55% | 21.2% | 36.9% | 3.19% | 13% | -3.44% |
| Cc1noc([C@@H]2CC[C@@H]3[C@@H](CCN3S(=O)(=O)C3CC3)O2)n1 | 0.234% | 8.11% | 10.7% | -3.31% | -4.3% | 3.33% | 17.2% | 4.51% | 5.94% | 11% | 6.55% |
| O=C(CN1CCCC(O)C1)NC(=O)NCc1cccs1 (stereo unspecified) | -3.76% | 13.2% | 7.52% | -8.38% | -5.16% | -3.55% | 11.8% | 15.4% | 3.19% | 7.79% | -1.85% |
| O=C(N1CCOCC1)[C@@]12CCO[C@@H]1CCN(Cc1ccccc1F)C2 | -0.952% | -4% | -2.07% | 6.8% | -6.88% | 29.8% | 12.2% | 0.338% | 1.06% | -2.56% | -3.56% |
| Cc1cccc(CN2C(=O)CC[C@@H]3[C@H]2CCN3CC2CCOCC2)n1 | -3.19% | 16% | 1.45% | -4.46% | 2.36% | 0.699% | 14% | -19.1% | 5.32% | 11.5% | -4.59% |
| c1ccc2oc(CCCN3CCCC3Cn3cncn3)nc2c1 (stereo unspecified) | -1.49% | 0% | 0.485% | 12.2% | -1.02% | 3.51% | 5.92% | 13.6% | 7.92% | 6.1% | 7.47% |
| CCc1nc(CN2CCCN(C(=O)c3cnc[nH]3)CC2)cs1 | -0.253% | -2.7% | 2.03% | 4.57% | 2.14% | -1.66% | 12.9% | 2.83% | 3.96% | 1.22% | 4.62% |
| COC(=O)CS(=O)(=O)CCC(=O)N1CCCC1c1ccsc1 (stereo unspecified) | -3.22% | 6.94% | -5.88% | 21.4% | 2.82% | -2.21% | 5.44% | -6.88% | 5.26% | 7.69% | -2.96% |
| O=C(c1cccs1)N1CCC(n2nc(-c3ccco3)ccc2=O)CC1 | -6.35% | 12.2% | 7.9% | 14% | -1.19% | -5.8% | 12.9% | 0.605% | 9.68% | 16.9% | -26.4% |
| O=C1CC(N(C(=O)c2ccc3c(c2)CCC3)C2CC2)C(=O)N1 (stereo unspecified) | -3.91% | 7.59% | -5.04% | -3.45% | -8.21% | 4.18% | 5.98% | 25.8% | -0.493% | 1.27% | -6.63% |
| Cc1nnc(C(C)N2CCN(Cc3ccc(C#N)cc3)CC2)o1 (stereo unspecified) | -3.48% | 8.11% | -6.14% | 9.9% | -8.77% | 27.7% | -5.22% | 5.6% | 0.493% | 3.7% | 0.608% |

— ChEMBL document CHEMBL3988442, “University of Dundee, Small-Polar-MMV Screening Library” (2021)
